From PubChem
Sampled rows, rich in hits. Any-hit rate of the full collection: about 1.1%.
Y pestis TopoI: inhibitors of Yersinia pestis topoisomerase I; Y. pestis Topo-I cleavage product accumulation, plate reader; activity, % at 10 µM; actives 0.064% (n = 360,000); AID 504884; in the data active means activity above about 50%, passing the limit was not always enough
BJeLR lethal: kills HRASV12-expressing BJeLR cells | actives 0.17% (n = 300,000) | BJeLR (HRASV12) viability, CellTiter-Glo ATP luminescence, 48 h | inhibition, % (concentration not given with the values); in the data active means inhibition above about 50%
PfHsp40 yeast: compounds rescuing yeast from Plasmodium falciparum HSP40 toxicity; growth rescue, % at 12.5 µM; S. cerevisiae expressing PfHsp40, growth rescue, ATP luminescence; AID 504582; actives 0.68% (n = 340,000); in the data active means growth rescue above about 28%, passing the limit was not always enough;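 further: yeast W303a lacking pdr1 and pdr3 grown in galactose medium; growth measured after three days at 30 °C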
MazF activator: activators of E. coli MazEF toxin-antitoxin RNase; actives 0.32% (n = 350,000); FAM/BHQ RNA-DNA oligo cleavage fluorescence, 5 h; activation, % at 20 µM; P0AE70; in the data active means activation above about 50%
Target sequence (P0AE70 whole entry, looked up): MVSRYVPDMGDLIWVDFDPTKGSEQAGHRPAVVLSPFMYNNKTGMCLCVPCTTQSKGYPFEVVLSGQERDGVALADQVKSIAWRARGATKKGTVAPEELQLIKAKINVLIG
SARS 3CLpro inh: SARS-CoV 3CLpro protease inhibition. P0C6X7. recombinant SARS-CoV 3CLpro, quenched FRET peptide cleavage. inhibition, % at 6 µM. actives 0.14% (n = 290,000). AID 1706; in the data active means inhibition above about 12%
BioA inh: blocks M. tuberculosis BioA enzyme activity | purified M. tuberculosis BioA enzyme, plate reader | actives 0.096% (n = 360,000) | inhibition, % at 9.99 µM | AID 602481; in the data active means inhibition above about 40%
* = called active by the depositor; ? = inconclusive; nt = not tested or not shown.

SMILES	Y pestis TopoI	BJeLR lethal	PfHsp40 yeast	MazF activator	SARS 3CLpro inh	BioA inh
COc1ccc(/C=N/NC(=O)c2nc(-c3ccccc3)n(-c3ccccc3)n2)c(O)c1	-1	24	72*	4	6	nt
CCOc1ccc(NC(=S)Nc2cc(-c3ccccc3)[nH]n2)cc1	3	-16	106*	7	4	3
COc1cccc(C#Cc2cnc3c(c2)C(=O)N([C@@H](C)CO)C[C@@H](C)[C@@H](CN(C)C(=O)C2CCC2)O3)c1	nt	nt	nt	nt	nt	-1
CCCNC(=O)Nc1ccc2c(c1)OC[C@H](C)N(CCC)C[C@@H](C)[C@H](OC)CN(C)C2=O	nt	nt	nt	nt	nt	1
Cc1ccc(S(=O)(=O)Nc2ccc3c(c2)C(=O)N([C@H](C)CO)C[C@@H](C)[C@@H](CN(C)C(=O)CCCN(C)C)OCCCC[C@H](C)O3)cc1	nt	nt	nt	nt	nt	1
CCn1c(CNc2ccc(Cl)cc2)nnc1SCC(=O)NCc1ccccc1	0	1	-1	-4	-2	22
CCc1ccc(NP(=O)(Oc2ccccc2F)Oc2ccccc2F)cc1	36	3	43*	-11	7	nt
COC(=O)C1=C(C(=O)OC)C2OC1c1cc3ccccc3cc12	26	nt	71*	3	nt	nt
O=C(N/N=C/c1c[nH]c2ccccc12)c1sc2ccccc2c1Cl	-7	17	?	7	4	nt
COc1ccc(NC(=O)N(C)C[C@H]2OCCCC[C@H](C)Oc3ccc(NC(=O)CCC(F)(F)F)cc3C(=O)N([C@@H](C)CO)C[C@@H]2C)cc1	nt	nt	nt	nt	nt	-2
COc1cccc(OCc2cc(C(=O)N3CCN(C)C(c4ccccc4)C3)no2)c1 (stereo not drawn)	41	10	149*	4	-1	0
COc1cccc(-c2ccc([C@@H]3[C@H](CO)N4CCCCN(S(=O)(=O)c5cn(C)cn5)C[C@@H]34)cc2)c1	nt	nt	nt	nt	nt	3
C[C@@H]1CN([C@H](C)CO)C(=O)c2cc(NC(=O)C3CCCCC3)ccc2O[C@@H]1CN(C)Cc1ccc(Cl)c(Cl)c1	nt	nt	nt	nt	nt	-1
N#CC(C(=O)NCCc1ccccc1)c1nc2ccccc2nc1N1CCOCC1 (stereo not drawn)	2	8	3	928*	-2	-1
COc1ccc2c(c1)OC[C@H]1[C@H]2N2C(=O)c3cc(OC)c(OC)cc3NC(=O)[C@@]2(C)[C@H]1c1ccccc1	4	nt	44*	-13	nt	-2
CC12CCC(=O)C=C1CCC1C2CCC2(C)C(O)CCC12 (stereo not drawn)	1	nt	-1	1	0	0
Cc1ccc(NC(=S)NC(NC(=O)c2ccccc2C)C(Cl)(Cl)Cl)c(C)c1 (stereo not drawn)	-6	-6	-1	6	13*	-2
Clc1ccccc1C(c1ccccc1)(c1ccccc1)n1ccnc1	46	1	173*	3	6	-1
Cc1ccc(N=c2oc3cc(O)ccc3cc2C(N)=O)cc1	-2	7	33*	-8	-4	1
Cc1ccc(NC(=O)C2C(C(=O)O)C3C=CC2C32CC2)cc1 (stereo not drawn)	6	2	2	-2	-3	-2
CC(=O)N(C)C[C@H]1Oc2ncc(C#CC3(O)CCCC3)cc2C(=O)N([C@H](C)CO)C[C@@H]1C	nt	nt	nt	nt	nt	-1
O=C(Cc1ccncc1)NCC[C@H]1CC[C@H](NC(=O)Nc2cccc(F)c2)[C@@H](CO)O1	nt	nt	nt	nt	nt	0
O=C(O)CN1C(=O)/C(=C/c2ccc(SCc3ccccc3)o2)SC1=S	4	nt	7	123*	-4	nt
CCCCCC(=O)N/N=C(\C)c1ccc(NC(=O)c2ccco2)cc1	2	-4	59*	6	6	7
Cc1ccc(S(=O)(=O)N(C(=O)c2ccncc2)c2ccc(OC(=O)c3ccncc3)cc2)cc1	16	-14	372*	7	2	nt
SMILES	Y pestis TopoI	BJeLR lethal	PfHsp40 yeast	MazF activator	SARS 3CLpro inh	BioA inh
C[C@@H]1CN([C@H](C)CO)C(=O)c2cc(-c3cncnc3)cnc2O[C@H]1CN(C)C(=O)CN1CCOCC1	nt	nt	nt	nt	nt	-2
O=C(/C=C/c1ccccc1Cl)c1ccc(O)cc1	-2	8	?	-13	-1	4
COc1ccc(/C=N/NC(=O)c2nc(-c3ccccc3)n(-c3ccccc3)n2)cc1	-6	-11	0	11	3	-3
COc1ccccc1-n1cnc2cc(NCc3cccs3)ccc21	12	60*	1	-2	2	1
Cc1ccc(OCC(=O)Nc2ccc(Cl)cc2)c(-n2nc3ccccc3n2)c1	-7	5	-1	69*	6	-1
O=C(CC1C(=O)NCCN1C(=O)Nc1ccc(C(F)(F)F)cc1)Nc1ccc(F)cc1 (stereo not drawn)	0	-1	1	4	10	8
